Screening results from PubChem BioAssay.
G9a block: inhibitors of human histone lysine methyltransferase G9a; Q96KQ7; G9a H3K9 monomethylation, AlphaScreen, 2 h; Potency, µM (series often up to 102 µM), actives largely listed as inhibitors; hit rate 8.8% among 350,000; note: nearly all actives have a fitted effect of over 75% in size
Target sequence (Q96KQ7 913-1193 limits assumed): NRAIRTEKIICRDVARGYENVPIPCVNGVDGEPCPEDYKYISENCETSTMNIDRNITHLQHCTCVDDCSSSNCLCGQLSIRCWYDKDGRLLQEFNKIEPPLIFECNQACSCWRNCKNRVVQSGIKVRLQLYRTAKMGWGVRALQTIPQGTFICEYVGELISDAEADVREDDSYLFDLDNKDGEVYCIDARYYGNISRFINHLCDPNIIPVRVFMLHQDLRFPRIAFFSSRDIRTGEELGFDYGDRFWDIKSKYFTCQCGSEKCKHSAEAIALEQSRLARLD
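Step 1: enzyme (final 20 nM) with compound, 15 min RT. Step 2: substrate peptide 500 nM and SAM 20 uM, 2 h RT. Step 3: anti-H3K9me1 antibody and AlphaScreen beads, 10 min, then plate read.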
L3MBTL1 inh: blocks human L3MBTL1; Q9Y468; AlphaScreen L3MBTL1–H3K9me1 peptide binding; Potency, µM (top dose mostly 57.1 µM), hits mostly inhibitors; hit rate 0.66% among 230,000; AID 485360; note: nearly all actives have a fitted effect of over 60% in size
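Displacement of a biotinylated histone H3(1-15) peptide monomethylated at Lys9 (75 nM) from L3MBTL1 (50 nM) was measured by AlphaScreen after a 30 min room-temperature compound incubation; cefsulodin titration served as intraplate control.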
JMJD2A Tudor: blocks the human JMJD2A Tudor domain | hit rate 4.4% among 390,000 | Potency, µM (highest dose often 114 µM), actives largely listed as inhibitors | AlphaScreen JMJD2A-Tudor / H3K4me3 peptide binding | O75164 | AID 504339; note: nearly all actives have a fitted effect of over 50% in size
Sfp inh: blocks B. subtilis Sfp PPTase activity; Q9F4F7; Biochemical Sfp PPTase activity, qHTS; Potency, µM, usual class: inhibitors; hit rate 3.5% among 310,000; AID 1490;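 note: the enzyme is Sfp with the accession as filed and its product quenches rhodamine fluorescence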
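With Hepes-Na pH 7.6 buffer containing 10 mM MgCl2, Sfp (15 nM) modified BHQ-2-YbbR (12.5 uM) using rhodamine-CoA (5 uM). Two reads 30 minutes apart at 525/598 nm yielded each well's rate.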
BAZ2B inh: blocks human BAZ2B | Q9UIF8 | AlphaScreen BAZ2B-H3K14Ac peptide displacement | Potency, µM (top dose mostly 114 µM), most hits filed as inhibitors | hit rate 4.4% among 360,000 | AID 504333; note: nearly all actives have a fitted effect of over 60% in size
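Inhibition is scored as reduced AlphaScreen emission. The BAZ2B/b-H3(5-23)K14Ac complex (50 nM each) in PBS pH 7.4, 0.01% Tween-20 meets compound (up to 110 uM) for 30 min at RT before bead addition.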
HP1b chromo inh: blocks HP1-beta chromodomain binding to methylated histone tails | P83916 | AlphaScreen HP1-beta / biotin-H3K9me3 peptide binding | Potency, µM (doses to about 114 µM), actives largely listed as inhibitors | hit rate 0.56% among 390,000 | AID 540317; note: nearly all actives have a fitted effect of over 70% in size
Target sequence (P83916 whole entry, looked up): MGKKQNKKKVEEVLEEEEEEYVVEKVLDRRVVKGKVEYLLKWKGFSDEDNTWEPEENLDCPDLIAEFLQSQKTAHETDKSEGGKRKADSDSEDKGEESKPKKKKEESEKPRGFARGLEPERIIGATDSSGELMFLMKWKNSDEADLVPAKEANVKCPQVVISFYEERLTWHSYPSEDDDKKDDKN
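HP1-beta protein (50 nM final) preincubated 30 min at room temperature with biotinylated H3(1-18)K9me3 peptide (50 nM) in PBS pH 7.4, 0.01% Tween-20, then compound added for 30 min. AlphaScreen streptavidin donor/nickel chelate acceptor beads (10 ug/mL final), 30 min dark, luminescence read.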
Numbers stand for hits; n = inactive; u = inconclusive; x = no result given; [ ] = remark or other dose. A selection: hits, their analogues and other compounds. The true share with any hit is near 12%. Calls come from the whole dose curve; as a rule, active = well fitted curve in the direction sought with a large enough effect; inconclusive = small, poorly fitted or top-dose-only effect, or another doubt; inactive = no such curve, though single readings can be large; an effect the other way counts as inactive or inconclusive.

SMILES	G9a block	L3MBTL1 inh	JMJD2A Tudor	Sfp inh	BAZ2B inh	HP1b chromo inh
O=C1NCCCC1C(=O)N/N=C/c1ccc([N+](=O)[O-])cc1 (stereo unspecified)	n	x	n	n	n	n
COc1ccc(OC)c(NC(=O)CCc2nc(-c3ccc(C)cc3)no2)c1	n	x	n	x	n	n
Cc1cccc(NC(=S)N/N=C2/CCCCc3ccccc32)c1	n	u	u	n	40µM	u
CCOC(=O)C1CCN(C(=O)Cn2cnc3sc(C)c(S(=O)(=O)N4CCCCC4)c3c2=O)CC1	50µM	x	n	n	n	n
C[C@@H](C(=O)O)[C@H]1C[C@]1(C)[C@H](NC(=O)OCc1ccccc1)c1ccccc1	79.4µM	n	n	n	n	n
COc1cc(CNC(C)c2ccccc2)cc(Cl)c1OCC(=O)Nc1ccccc1 (stereo unspecified)	u	n[2.29 µM]	n	56µM	n	n
CC(=O)Oc1cccc(N2C(=O)C3CC=CCC3C2=O)c1 (stereo unspecified)	n[12.7 µM]	x	n	n	n	n
CCOC(=O)c1ccc(N=NN(C)C)cc1	n[12.7 µM]	n	n	n	n	n
CCN(CC)c1ccc(N)cc1S(=O)(=O)Nc1ccccc1OC	2.5µM	n	u	11µM	u	11µM
CCCN(CC(=O)Nc1ccccc1OC)C(=O)c1cc(-c2cccs2)nn1-c1ccccc1	45µM	n	n	x	n	n
Cc1cc(NC(=O)CSc2ccccn2)no1	44.7µM	n	n	n	n	n
CCCNC(=O)Cn1c(=O)c2cccn2c2cccnc21	n	x	n	x	n	n
Cc1nn(CC(=O)NC2CC2)c(=O)c2cc3cc(F)ccc3n12	n	x	n	x	n	n
O=C(Nc1cc(F)cc(F)c1)c1ccc(NCCc2ccccc2)c([N+](=O)[O-])c1	n	n	n	n	n	n
COc1ccc(NC(=O)CN(C)S(=O)(=O)c2ccc(C(=O)N3CCOCC3)s2)cc1	n	x	n	x	n	n
CC[C@H](C)[C@H](NC(=O)[C@H](CCC(=O)O)NC(=O)[C@@H](N)CO)C(=O)N[C@@H](CCC(N)=O)C(=O)N[C@@H](CC(C)C)C(=O)N[C@@H](CCSC)C(=O)N[C@@H](Cc1cnc[nH]1)C(=O)N[C@@H](CC(N)=O)C(=O)N[C@@H](CC(C)C)C(=O)NCC(=O)N[C@@H](CCCCN)C(=O)N[C@@H](Cc1cnc[nH]1)C(=O)N[C@@H](CC(C)C)C(=O)N[C@@H](CC(N)=O)C(=O)N[C@@H](CO)C(=O)N[C@@H](CCSC)C(=O)N[C@@H](CCC(=O)O)C(=O)N[C@@H](CCCNC(=N)N)C(=O)N[C@H](C(=O)N[C@@H](CCC(=O)O)C(=O)N[C@@H](Cc1c[nH]c2ccccc12)C(=O)N[C@@H](CC(C)C)C(=O)N[C@@H](CCCNC(=N)N)C(=O)N[C@@H](CCCCN)C(=O)N[C@@H](CCCCN)C(=O)N[C@@H](CC(C)C)C(=O)N[C@@H](CCC(N)=O)C(=O)N[C@@H](CC(=O)O)C(=O)N[C@H](C(=O)N[C@@H](Cc1cnc[nH]1)C(=O)N[C@@H](CC(N)=O)C(=O)N[C@@H](Cc1ccccc1)C(=O)O)C(C)C)C(C)C	x	x	x	n	x	x
CN1CCN(S(=O)(=O)c2ccc(N(C)Cc3ccc(OC(F)F)cc3)c([N+](=O)[O-])c2)CC1	n[0.501 µM]	n	u	x	50.1µM	u
CN1CCN(c2ncc3nc(-c4cccc(C#N)c4)c(=O)n(C[C@H]4CCCO4)c3n2)CC1	n[0.501 µM]	x	x	n	x	x
CC(=O)Nc1cccc(C(=O)NCc2ccc3c(c2)CCN3C(=O)c2ccc(F)cc2)c1	n	x	n	x	n	n
COc1ccc(Br)c2oc(SC)cc(=O)c12	40µM	n	n	n	u	n
Fc1ccccc1-n1cc(-c2ccccc2)[nH]c1=S	3.5µM	n	u	n	u	n
CCOc1ccc(-c2cc(C(=O)NCc3ccccc3Cl)c3ccccc3n2)cc1	n	x	n	x	n	n
COc1cc(/C=C2\C(=O)ON=C2c2ccccc2)cc(OC)c1OC	u	n	n	50.1µM	u	n
Cc1ccc(C)c(CN2C(=O)c3ccccc3S(=O)c3ccc(C(=O)N4CCN(c5cccc(Cl)c5)CC4)cc32)c1 (stereo unspecified)	n	x	n	x	u	n
Cc1oc2c(cc(NS(=O)(=O)c3ccc(F)cc3)c3ccccc32)c1C(=O)OCc1ccccc1	u	x	n	x	n	n
SMILES	G9a block	L3MBTL1 inh	JMJD2A Tudor	Sfp inh	BAZ2B inh	HP1b chromo inh
CCOc1ccc2nc(N(Cc3cccnc3)C(=O)c3ccco3)sc2c1	n	x	n	x	n	n
CN1C2CCC1/C(=C/c1cccn1C)C(=O)/C2=C\c1cccn1C	u	4.47µM	44.7µM	u	44.7µM	u
CCOc1ccccc1OCCCNCc1ccco1	u	n	28.2µM	n	n	u
COc1ccc(C=CC(=O)c2ccc(OC)c(OC)c2O)cc1OC	x	x	50µM	x	x	u
C=CCn1c(SCC(=O)c2ccc(NS(=O)(=O)c3ccccc3)cc2)nnc1-c1cccs1	u	x	31.6µM	n	n	n
CC(C)(C)c1nc(SCC(=O)NCc2ccco2)c2ccccc2n1	50.1µM	n	n	n	u	n
CN1CC(=O)N(CC(=O)Nc2ccc(N(C)C)cc2)c2ccccc2C1=O	14µM	x	n	u	50µM	n
N#CCC(=O)N/N=C\c1ccccc1OC/C=C/c1ccccc1	n	x	u	n	50.1µM	n
O=C(CSc1ncnc2ccccc12)N1CCCC1	n	x	n	n	n	n
O=C(N/N=C/c1cc([N+](=O)[O-])ccc1O)C(O)(c1ccccc1)c1ccccc1	x	n	79.4µM	n	u	n
CC(=O)Nc1ccc(NC2=CC(=O)c3ccccc3C2=O)cc1	2µM	x	25.1µM	56.2µM	12.6µM	n
CC(C)c1ccc(/C=C2\SC(=S)N(CCC(=O)N3CCCCC3CCO)C2=O)cc1 (stereo unspecified)	45µM	x	13µM	n	u	n
Cc1ccc(NS(=O)(=O)c2cc(NC(=O)c3ccc4c(c3)NC(=O)CS4)ccc2Cl)c(C)c1	2.8µM	n	n	16µM	n	u
C=CCOc1ccccc1OC[C@H](O)CNC(C)C	n[21.5 µM]	x	x	n	x	x
O=[N+]([O-])c1ccccc1Oc1ccc(Cl)c2cccnc12	n	n	n	u	n	n
C/C(=N/NC(=O)c1sc(NS(=O)(=O)c2ccccc2)nc1C)c1sc(N)nc1C	50µM	x	u	n	u	n
COc1ccc2oc(C(=O)NCCc3ccccc3)c(C)c2c1	n[2.33 µM]	n	n	x	n	n
Cc1ccc(CCCOC(=O)CN2CCCCC2)cc1	n	x	n	n	n	n
CC[n+]1c(C)sc2c(C)cc(C)cc21	n	n	n	u	n	n
COc1cc(C(=O)NCCNc2nc3cc(C)ccc3cc2C#N)cc(OC)c1OC	n	n	n	n	n	n
CN(C)c1ccc(S(=O)(=O)NCC(=O)NCc2ccccc2)cc1[N+](=O)[O-]	44.7µM	x	u	n	u	n
COc1ccccc1CN1CCN(C(=O)c2ccco2)CC1	22.4µM	n	1µM	n	u	50.1µM
Cc1[nH]n(-c2ccccc2)c(=O)c1N=Nc1nccs1	14.1µM	x	u	n	31.6µM	n
O=C(Cc1c(F)cccc1Cl)Nc1ccccn1	n	n	n	n	u	n
